# According to PubChem BioAssay (NCATS):
# Where “and” joins values, the source holds several entries; their conditions need not be identical. Equal entries are not always repeated. Inconclusive results are not listed. Calls of active or inactive are those of the source. The call rests on the fitted dose curve; in most records, active means well fitted inhibition curve with a large enough effect; inconclusive means small, poorly fitted or top-dose-only effect; inactive means flat fitted curve, though single readings scatter.
# Assay: Primary qHTS for inhibitors of nuclear receptor binding SET domain protein 2 (NSD2) in an isogenic RCH-ACV NSD2 p.E1099K mutant (9B) (AID 1645876); further: nearly all actives have a fitted effect of over 70% in size
# Conditions: RCH-ACV (leukaemia line) NSD2 E1099K (9B) viability, CellTiter-Glo, 72 h; series mostly up to 44.9 µM
# Potency means the concentration at half of the fitted maximal effect.
row,SMILES,Potency
1,C=CC(=O)Nc1cccc(Sc2nc(Nc3ccc(N4CCN(C)CC4)cc3)ncc2Cl)c1,2.9 µM (active) and 2.95 µM (active)
2,CC[C@H](C)n1cc(C)c2c(C(=O)NCc3c(C)cc(C)[nH]c3=O)cc(-c3ccc(N4CCNCC4)nc3)cc21,18.6 µM (active)
3,Cc1ccc(S(=O)(=O)OCC(=O)Nc2ccc(C(=O)O)c(O)c2)cc1,inactive
4,O=C(Nc1ncc(SCCN2CCCC2)s1)[C@]1(c2ccc(S(=O)(=O)C3CC3)cc2)C[C@@H]1C1CCCCC1,20.6 µM (active)
5,CC[C@@H]([C@H](C)O)n1ncn(-c2ccc(N3CCN(c4ccc(OCC5CO[C@@](Cn6cncn6)(c6ccc(F)cc6F)C5)cc4)CC3)cc2)c1=O (stereo partly drawn),inactive
6,CN1N=C(N)c2cn([C@@H]3O[C@H](COP(=O)(O)O)[C@@H](O)[C@@H]3O)c3ncnc1c23,2.63 µM (active)
7,Cc1ccc(C(=O)N(CCCN)[C@@H](c2oc3cc(Cl)ccc3c(=O)c2Cc2ccccc2)C(C)C)cc1,0.0332 µM (active)
8,CC(C)Oc1cc(Nc2nc(N[C@@H](C)c3ccc(F)cn3)ncc2Cl)[nH]n1,7.42 µM (active) and 8.2 µM (active)
9,COc1cc2c(cc1OC)CC(=O)N(CCCN(C)C[C@H]1Cc3cc(OC)c(OC)cc31)CC2,inactive
10,COc1ccc(-c2oc3c(CC=C(C)C)c(O)cc(O)c3c(=O)c2O)cc1,inactive
11,CC(C)(CO)[C@@H](O)C(=O)NCCC(=O)O,inactive
12,NCc1c[nH]c(=S)n1[C@H]1CCc2c(F)cc(F)cc2C1,inactive
13,COc1ccc(CCN(C)CCCOc2ccc(S(=O)(=O)c3[nH]c4ccccc4c3C(C)C)cc2)cc1OC,13.2 µM (active)
